Gal4-VP16 FLuc – VP16 counterscreen qHTS for inhibitors of ROR gamma transcriptional activity; Drosophila S2 Gal4-VP16 UAS-luciferase, luminescence, 20 h; Potency, µM (doses to about 53.6 µM), for the others: top-dose activity, negative = inhibition, hits mostly inhibitors; hit rate 3.5% among 310,000;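 further: Gal4-VP16 expression switched on by copper sulfate through the metallothionein promoter; nearly all actives have a fitted effect of over 50% in size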
RORg inh – qHTS for inhibitors of ROR gamma transcriptional activity; Nuclear receptor ROR-gamma (Mus musculus), P51450; Drosophila S2 Gal4-RORgamma UAS-luciferase reporter, 20 h; Potency, µM (titrated, usually from 53.6 µM), without a hit: at the top dose activity change, negative = inhibition, actives largely listed as inhibitors; hit rate 5.4% among 310,000; AID 2551, 2010; further: nearly all actives have a fitted effect of over 60% in size
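Luciferase reporter read in Schneider cells carrying Gal4-RORγ (mouse) and UAS-Photinus luciferase; cells given compound 1 h before 700 uM copper sulfate induction, then incubated 20 h at ambient temperature.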
TDP1 inh – qHTS Assay for Inhibitors of Tyrosyl-DNA Phosphodiesterase (TDP1); recombinant TDP1, AlphaScreen DNA substrate cleavage; Potency, µM (titrated, usually from 130 µM), without a hit: top-dose activity change, negative = inhibition, most hits filed as inhibitors; hit rate 0.28% among 350,000; further: nearly all actives have a fitted effect of over 40% in size
Target sequence (Q9NUW8 whole entry, looked up): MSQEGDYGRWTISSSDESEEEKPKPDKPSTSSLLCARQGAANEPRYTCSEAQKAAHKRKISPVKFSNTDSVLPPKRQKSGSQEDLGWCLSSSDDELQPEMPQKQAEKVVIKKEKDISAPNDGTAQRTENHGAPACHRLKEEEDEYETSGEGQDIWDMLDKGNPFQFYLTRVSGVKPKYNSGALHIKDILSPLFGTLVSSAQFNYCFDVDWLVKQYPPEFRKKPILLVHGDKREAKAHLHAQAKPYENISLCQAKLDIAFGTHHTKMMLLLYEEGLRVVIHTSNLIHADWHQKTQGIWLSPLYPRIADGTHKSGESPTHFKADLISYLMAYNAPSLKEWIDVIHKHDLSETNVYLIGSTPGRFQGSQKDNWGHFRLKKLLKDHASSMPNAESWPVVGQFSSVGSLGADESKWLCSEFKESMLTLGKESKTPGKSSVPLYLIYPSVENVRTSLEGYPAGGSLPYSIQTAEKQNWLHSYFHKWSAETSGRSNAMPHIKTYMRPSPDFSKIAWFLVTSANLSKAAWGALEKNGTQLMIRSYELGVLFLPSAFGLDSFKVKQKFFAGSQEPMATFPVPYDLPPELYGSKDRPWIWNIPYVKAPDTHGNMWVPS
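Tdp1 1 nM final; 15 min RT w/ cpd; substrate 15 nM, 5 min; beads 10 ug/ml, 10 min; AlphaScreen read. Neg ctrl: no enzyme.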
TDP1 cell noCPT – qHTS for Inhibitors of human tyrosyl-DNA phosphodiesterase 1 (TDP1): qHTS in cells in absence of CPT. DT40 Tdp1-/- hTDP1 cells, no CPT, ATP luminescence, 48 h. Potency, µM (top dose mostly 46.2 µM), inactives show at the top dose activity change, negative = growth inhibition, usual class: inhibitors. hit rate 15% among 420,000. AID 686978, 2013; further: nearly all actives have a fitted effect of over 55% in size
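Readout: luminescence from CellTiter-Glo after 30 min in the dark at RT. Cells: DT40 Tdp1-/- with stable hTDP1, 400/well. Exposure: compounds alone, ≥48 hr, 37 °C.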
TDP1 cell CPT – qHTS for Inhibitors of human tyrosyl-DNA phosphodiesterase 1 (TDP1): qHTS in cells in presence of CPT | chicken DT40 Tdp1-/-;hTDP1 cells + 20 nM CPT, ATP luminescence, 48 h | Potency, µM (doses to about 46.2 µM), inactives show top-dose activity change, negative = growth inhibition, hits mostly inhibitors | hit rate 12% among 420,000; further: nearly all actives have a fitted effect of over 55% in size
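Chicken DT40 Tdp1-/- cells stably complemented with human TDP1 were seeded at 400 cells/well in medium containing 20 nM camptothecin, exposed to pin-transferred compounds, and grown at 37 °C for at least 48 hr. Viability was read as ATP luminescence.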
* hit, by the source's call; ? = inconclusive; · = not tested or not shown; ! = not active in a repeat; [ ] = another dose, or the depositor's remark. Most compounds without a hit are left out; they make up all but 19% or so of the library. The call rests on the fitted dose curve; in most records, active means well fitted curve in the direction sought with a large enough effect; inconclusive means small, poorly fitted or top-dose-only effect, or another doubt; inactive means no such curve, though single readings can be large; an effect the other way counts as inactive or inconclusive. On the % scale 0 is the no-effect control and ±100 the full control effect; potency means the concentration at half of the fitted maximal effect.

SMILES	Gal4-VP16 FLuc	RORg inh	TDP1 inh	TDP1 cell noCPT	TDP1 cell CPT
Clc1ccccc1C(c1ccccc1)(c1ccccc1)n1ccnc1	?	6.3µM*!	16%[56.1 µM]	10µM*	8.1µM*
COc1ccc2cc(CO)n(C)c2c1	·	·	4%	?	8.2µM*
Cc1ccc(C)c(CN2CCSCC2)c1	2%	1%	·	-2%	-8%
Nc1ccc(N=Nc2ccccc2)c(N)n1	?	?	6%	11µM*!	9.4µM*!
O=C(CCNS(=O)(=O)c1cccc(Cl)c1)OCC(=O)N1CCN(C(=O)c2ccco2)CC1	·	·	-5%[56.1 µM]	1%	0%
CCOc1ccc(NS(=O)(=O)c2ccc3c(c2)CCCN3C(=O)C2CCC2)cc1	·	·	10%	?	?
COc1cc(O)c(C(CCN2CCCCC2)c2ccc(N(C)C)cc2)c(OC)c1 (stereo not given)	2%	?	24%	6.5µM*	16µM*
Cc1c(N(C)S(=O)(=O)c2cccc(C(=O)NCc3cccnc3)c2)c(=O)n(-c2ccccc2)n1C	·	·	·	-15%	-3%
COc1cccc(CNCc2ccc(OC)cc2OC)c1	0%	-13%	·	?	?
COC(=O)c1ccc(NC(=S)Nc2ccc(O)cc2)cc1	3%	-13%	2%	-22%	-2%
N=C1C(c2nc3ccccc3s2)=C(O)CN1Cc1ccccc1	8%	8%	6%	4.6µM*	7.3µM*
O=C(NCCCNc1ccnc2cc(Cl)ccc12)c1ccccc1F	-5%	0%	·	?	?
CC(=O)c1ccc(Nc2nc(N3CCOCC3)nc(N3CCOCC3)n2)cc1	20%	?	4%	-20%	?
O=C(NC12CC3CC(CC(C3)C1)C2)c1ccc(-c2ccc(Br)cc2)o1	?	5%	0%	16µM*	23µM*
Cc1cn([C@H]2C[C@H](O)[C@@H](CNS(=O)(=O)c3ccc(NS(=O)(=O)N(C)C)cc3)O2)c(=O)[nH]c1=O	·	·	·	-24%	-4%
COc1ccc(C2NN=C(c3ccc(C)cc3)S2)cc1 (stereo not given)	7.1µM*	?	·	?	-28%
Cc1cccc(-n2c(SCc3cc(=O)n4ccsc4n3)nc3ccccc32)c1	-1%	?	-3%	16µM*	13µM*
COC(=O)C(=C/C=C/c1ccco1)C(=O)OC	-3%	-12%	·	-21%	-21%
CCCN1CNc2c(c(=O)[nH]c(=S)n2CCc2cccc(Cl)c2Cl)C1	·	·	2%	10µM*	?
COC(=O)c1sc2ccccc2c1-n1cccc1C(=O)C(=O)Nc1ccccc1	12%	1%	4%	?	?
COc1ccc(OC)c(-c2cc(C(=O)Nc3c(C)nn(Cc4ccccc4)c3C)no2)c1	-17%	?	6%	23µM*	18µM*
COc1cc(OC)c(N(C)C(=O)CSc2c3c(nc4ccc(Cl)cc24)CCCC3)cc1Cl	·	·	2%	?	18µM*
Cc1csc(NC(=O)CSc2nnc(Cn3c(=O)sc4ccccc43)n2-c2ccccc2)n1	3%	2%	7%	-100%	7.3µM*
COc1ccc(OC)c(S(=O)(=O)N2CC=C(c3c(C)n(CC(=O)N4CCCC4)c4ccccc34)CC2)c1	·	·	6%	18µM*	16µM*
COc1cccc(C(O)c2nc(-c3ccc(F)cc3OC)cs2)c1 (stereo not given)	·	·	·	?	-18%
SMILES	Gal4-VP16 FLuc	RORg inh	TDP1 inh	TDP1 cell noCPT	TDP1 cell CPT
Cc1cc(C)c(S(=O)(=O)N2CCN(C(=O)c3ccc(-n4cncn4)c([N+](=O)[O-])c3)CC2)c(C)c1	·	·	1%	13µM*	?
Nc1nc2ccccc2cc1C(=O)NCCCCc1ccccc1	·	·	·	1.6µM*	2.1µM*
COc1cccc(NC(=O)c2sc(Cl)nc2C)c1	26%	15%[1.91 µM]	·	?	-20%
COc1ccccc1Nc1c2c(nc3ccc(NC(=O)c4cccc(OC)c4OC)cc13)CCCC2	·	·	12%	13µM*	5.8µM*
COCc1cc(C)nc(SCc2ccccc2Cl)c1C#N	-12%	28%	·	-16%	1%
Cc1ccc(S(=O)(=O)N2CCC(=O)N(CCOCc3cccc(C)c3)CC2)cc1	13%	7%	0%	?	10µM*
CCN(CCNS(=O)(=O)c1ccc2[nH]c(=O)sc2c1)c1ccccc1	-7%	0%	8%	-15%	?
COc1ccc(Cl)cc1S(=O)(=O)n1cnc2ccccc21	·	0%[0.365 µM]	3%	?	23µM*
COc1cccc(-n2c(=O)c3sccc3n(CC(=O)NC3CCCCC3)c2=O)c1	6%	13%	-7%	-3%	0%
Cc1c(C(=O)Nc2ccc(C(C)C)cc2)sc2nc[nH]c(=O)c12	·	·	8%	18µM*	21µM*
CC(C)CC1NC(=O)N(CC(=O)N2CCN(S(=O)(=O)c3ccc4ccccc4c3)CC2)C1=O (stereo not given)	2%[0.365 µM]	-27%	5%	?	9%
Cc1nn(Cc2ccccc2)c(C)c1NC(=O)c1cc(-c2ccco2)on1	-7%	26%	7%	?	?
CCOc1ccc(CCNC(=O)CN2C(=O)CCSc3ccccc32)cc1	-2%	-4%	·	?	5%
CC1C/C(=C/c2cccs2)C(=O)/C(=C/c2cccs2)C1 (stereo not given)	20%	26%	5%	?	-27%
Cc1cccc(-n2c(-c3ccc(Br)o3)n[nH]c2=S)c1	·	·	·	-1%	7%
CC(=O)c1cccc(-c2ccnc3c2CC(C(=O)Nc2cccc(OC(F)(F)F)c2)O3)c1 (stereo not given)	·	·	·	?	-4%
O=C(NCCN1CCC(n2c(=O)[nH]c3ccccc32)CC1)c1cccc(Cl)c1	·	·	·	?	16µM*
Cc1sc(NC(=O)c2cc(-c3ccccc3)nc3ccccc23)c(C(N)=O)c1C	0%	?	1%	18µM*	15µM*
COc1cc2nc(N3CCOCC3)nc(NC3CC3)c2cc1OC	·	·	·	13µM*	13µM*
CCOC(=O)C1(C)C=C(Nc2cccc(C)c2)C(=O)N1c1ccccc1 (stereo not given)	·	·	·	18µM*	?
COc1ccc(N2Cc3cccc(C(=O)Nc4cccc(F)c4)c3C2=O)cc1	·	·	?	3%	4%
CCOC(=O)CC1C(=O)NCCN1C(=O)c1ccc(Cl)cc1Cl (stereo not given)	11%	4%	·	0%	20%

Screening data (PubChem)
